A selection: hits, their analogues and other compounds. The true share with any hit is near 19%.
AMA1-RON2 inh – inhibitors of Plasmodium falciparum AMA1-RON2 interaction; AlphaScreen AMA1-biotinylated RON2 peptide binding; Potency, µM (series often up to 58.2 µM), actives largely listed as inhibitors; hit rate 0.2% among 360,000; AID 720542; also: nearly all actives have a fitted effect of over 45% in size
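AMA1 (3D7) with his tag at 25 nM final met compounds first, then biotinylated RON2 peptide at 25 nM; detection used donor plus acceptor beads, 10 µg/mL apiece, read by AlphaScreen after 30 min at room temperature.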
Shiga toxin inh – blocks Shiga toxin action in Vero cells. Vero cells, Shiga toxin protein synthesis inhibition reporter. inhibition, % at 38.7 µM. hit rate 9.2% among 290,000. AID 2315; in the data active = inhibition mostly above about 28%, no sharp cut-off; inactive = mostly below about 43%
Pf growth 96h – P. falciparum growth inhibition at 96 hour, primary screen for plastid delayed-death inhibitors; P. falciparum luciferase reporter growth, 96 h; Potency, µM (highest dose often 28.7 µM), hits mostly inhibitors; hit rate 6.9% among 320,000; AID 504834
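Erythrocytes infected with luciferase-expressing P. falciparum were dispensed at 2% hematocrit and 0.05% parasitemia (final), then incubated with compounds 96 hours at 37 C in 5% CO2. Luminescence after detection reagent addition reported growth.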
SARS PLP yeast – SARS-CoV PLP inhibition in yeast; S. cerevisiae expressing SARS-CoV PLpro, growth rescue; Potency, µM (series often up to 32.9 µM), most hits filed as activators; hit rate 0.19% among 330,000; calls by dose curve; also: nearly all actives have a fitted effect of over 55% in size
Pf growth 48h – P. falciparum growth inhibition at 48 hours (one generation) | P. falciparum luciferase growth in erythrocytes, 48 h | Potency, µM (series often up to 28.7 µM), usual class: inhibitors | hit rate 5.9% among 310,000 | AID 504832
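Here the parasites carry a stable luciferase gene and grow inside erythrocytes in Albumax-based RPMI medium with compound for one erythrocytic cycle. Activity is scored as loss of luminescent signal.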
CHX counter – counter-screen for Shiga toxin inhibitors: cycloheximide protein synthesis inhibition; cell reporter, cycloheximide protein synthesis inhibition counterscreen; max response, %; hit rate 12% among 300,000; AID 2314; in the data active = max response mostly above about 13%, no sharp cut-off; inactive = mostly below about 14%; also: read at 38.3 µM for the half of the compounds with a filed dose
Each line names hits and unclear results; the compound was inactive in the other large screens; ! = not confirmed by another sample. Unless noted, calls follow the shape of the dose curve; as a rule, active = well fitted curve in the direction sought with a large enough effect; inconclusive = small, poorly fitted or top-dose-only effect, or another doubt; inactive = no such curve, though single readings can be large; an effect the other way counts as inactive or inconclusive.

CCOc1cccc(N(C(=O)C2COc3ccccc3O2)C(C(=O)NC2CCCCC2)c2ccc(O)cc2)c1 (centres undefined)	Pf growth 48h 13µM
N/C(=N\OC(=O)/C=C/c1ccccc1Cl)c1cccnc1	Shiga toxin inh 112, Pf growth 96h inconclusive, CHX counter 63
O=C(COC(=O)c1ccncc1)Nc1ccccc1	CHX counter 21.0
O=C(COC(=O)/C=C/c1cccc(Br)c1)NC1CCCC1	none (no result: Shiga toxin inh, Pf growth 96h, Pf growth 48h, CHX counter)
CC(C)(CSc1nncn1N)NS(=O)(=O)c1ccc(Cl)cc1	none (no result: Pf growth 96h)
COc1ccc(S(=O)(=O)N(n2c(C)nnc2-n2nc(C)cc2C)S(=O)(=O)c2ccc(OC)cc2)cc1	CHX counter 21.2
CN1CCC(N(C)S(=O)(=O)c2ccc(NC(=O)COc3ccc(F)cc3Cl)cc2)CC1	Pf growth 96h inconclusive, Pf growth 48h inconclusive
Brc1ccc(OCCCOc2cccc3cccnc23)cc1	none (no result: Shiga toxin inh)
CC(C)CCN=CC1=C(O)CC(c2ccccc2)CC1=O (centres undefined)	CHX counter 29
O=C(Nc1ccccc1C(=O)N1CCCCC1)c1cc(F)c(F)cc1Cl	none
O=C(NC1CCN(Cc2ccccc2)CC1)c1cncc(Br)c1	Pf growth 96h inconclusive
COc1ccc(C(CNC(=O)c2cc(SC)ccc2Cl)N(C)C)cc1 (centres undefined)	Pf growth 96h inconclusive
Oc1ccc(N2CCN(C(c3cccs3)c3nnnn3CCc3ccccc3)CC2)cc1 (centres undefined)	Pf growth 48h inconclusive
CC(C)c1ccc(N=Cc2c(O)n(C3CC3)c(=S)[nH]c2=O)cc1	Shiga toxin inh 52.0, CHX counter 10.4
CC(=O)N1CCCN(C(=O)c2ccc3nc(Cc4ccccc4F)oc3c2)CC1	CHX counter 14
CCN1CC(CN(C)Cc2cn(-c3ccc(C)cc3)nc2-c2cccc(C)c2)CC1=O (centres undefined)	Pf growth 96h inconclusive, Pf growth 48h 10.4µM
COc1cc2cc(C(=O)Nc3ccccc3)c(N)nc2cc1OC	Pf growth 96h inconclusive, Pf growth 48h 2.3µM
COc1ccccc1C1=Nn2c(nnc2C2CCCCC2)SC1	Pf growth 48h inconclusive
CC1=CC(C)=Nc2ccc(C)cc2N1	Shiga toxin inh 93.8!, CHX counter 27.3
Cc1c(NS(=O)(=O)c2ccc(Br)cc2)c(=O)n(-c2ccccc2)n1C	Pf growth 96h inconclusive, CHX counter 17
CCOCCCn1c(=NC(=O)c2cccs2)c(C#N)cc2c(=O)n3cccc(C)c3nc21	Pf growth 48h 1.9µM
Cn1c(CC(=O)Nc2ccccc2)cc2ccccc21	Shiga toxin inh 46, CHX counter 40
CCOc1ccc(S(=O)(=O)Nc2cccc(C(=O)NCC(c3ccccc3)N(C)C)c2)cc1 (centres undefined)	Pf growth 96h inconclusive (no result: Shiga toxin inh, CHX counter)
CCN1C(=O)/C(=C\N2CCCc3ccccc32)SC1=S	none (no result: Pf growth 96h)
CC(C)(C)c1ccc(C(=O)N/N=C/c2cccc(Cl)c2)cc1	Pf growth 96h 13µM (no result: Pf growth 48h)
CCCOc1ccc(NC(=O)c2cc3cc(C)ccc3[nH]2)cc1	Pf growth 96h 12µM
COc1ccc(C(CNC(=O)c2cccc(S(=O)(=O)Nc3cccc(C)c3)c2)N2CCOCC2)cc1 (centres undefined)	Pf growth 96h inconclusive, Pf growth 48h inconclusive (no result: Shiga toxin inh, CHX counter)
COc1ccc(/C=C2/SC(=O)N(CCNC(=O)C3CCCN3C(=O)c3cccs3)C2=O)cc1 (centres undefined)	Shiga toxin inh 63, Pf growth 96h inconclusive, Pf growth 48h inconclusive, CHX counter 32
CC(C)CCn1nnnc1C(c1ccc(N(C)C)cc1)N1CCN(C(=O)c2ccco2)CC1 (centres undefined)	Pf growth 96h 10µM, Pf growth 48h inconclusive
Cc1ccc(-c2cc(C(=O)N/N=C/c3ccccc3)n[nH]2)o1	Shiga toxin inh 81.9, Pf growth 96h inconclusive, CHX counter 24.9
CCOC(=O)c1cc2nc(Nc3ccc(OC)cc3)sc2s1	Shiga toxin inh 57.8, CHX counter 14.0
Cc1ccc2c(c1)C1CN(C)CCC1N2S(=O)(=O)c1cccc(C(F)(F)F)c1 (centres undefined)	Pf growth 96h inconclusive, Pf growth 48h inconclusive (no result: Shiga toxin inh, CHX counter)
CCN1C(=O)c2ccc(C(=O)Nc3c(C)cc(C)cc3C)cc2C1=O	Pf growth 96h inconclusive
O=C(CNC(=S)NC(=O)C1CCCCC1)c1ccccc1	Shiga toxin inh 114.4, CHX counter 75.0
O=C(CCOc1ccccc1)NCC(c1ccco1)N1CCCCC1 (centres undefined)	none (no result: Pf growth 96h)
Cc1cccc(N=CC=C2OC(C)(C)C(C)(C)O2)c1	Shiga toxin inh 108.3, Pf growth 48h inconclusive, CHX counter 36.0
Cc1ccc(Nc2n[nH]c(C)c2[N+](=O)[O-])c(C)c1	none
O=C(Nc1cccc2c1CCCC2)c1ccccc1F	Pf growth 96h inconclusive, CHX counter 22
CCOC(=O)c1cc(/C(C)=N/OC(=O)c2ccc(Cl)cc2)on1	none
COC(=O)C1=CN(C(C)C)C=C(C(=O)OC)C1c1cccc(OC)c1	Pf growth 48h inconclusive
Cc1ccc2oc(C(=O)NCCCN3CCOCC3)c(C)c2c1	Shiga toxin inh 71.2, CHX counter 43.6
O=C(NC1CCCCC1)C(c1ccccc1)N(C(=O)c1csnn1)C1CCCC1 (centres undefined)	none
CCOc1ccc(NC(=O)C(CC(=O)O)Cc2ccc(C)cc2)cc1 (centres undefined)	none
COCCN(C(=O)CSc1nnc(-c2ccccc2F)n1N)c1c(N)n(Cc2ccccc2)c(=O)[nH]c1=O	none
CCN(CC)CC(C)CNC(=O)CN1C(=O)CSc2ccc(S(=O)(=O)N3CCOCC3)cc21 (centres undefined)	Pf growth 96h 13µM
CCn1cc([N+](=O)[O-])c(C(=O)N2CCCc3ccccc32)n1	none
CC(=O)Nc1ccc(SCC(=O)c2cc(C)n(-c3ccccc3)c2C)cc1	CHX counter 45.2
COc1ccc(NC(=O)c2c(C)noc2C(C)C)cc1S(=O)(=O)N1CCCCC1	Pf growth 96h inconclusive, Pf growth 48h inconclusive (no result: Shiga toxin inh, CHX counter)
CC(C)C(=O)Nc1cccc(C(=O)Nc2cc([N+](=O)[O-])ccc2Cl)c1	Pf growth 48h inconclusive
